Hits are enriched below; roughly 1.4% of the tested compounds scored in any of these assays.
APOBEC3A inh: inhibitors of human APOBEC3A DNA deaminase | P31941 | recombinant A3A, FAM/TAMRA ssDNA deamination fluorescence | inhibition, % at 20 µM | actives 0.41% (n = 330,000) | AID 493011;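 active = at least 40% inhibition at 20 µM here, with at most 30% in a related deaminase screen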;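 note: plate controls were A3A with DMSO for no effect and wells lacking A3A enzyme for full effect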
HDAC3 inh: inhibitors of human histone deacetylase 3 | O15379 | recombinant HDAC3, fluorogenic peptide/trypsin coupled, fluorescence | inhibition, % at 8.3 µM | actives 0.15% (n = 320,000); in the data active = inhibition above about 26%, passing the limit was not always enough
Target sequence (O15379 whole entry, looked up): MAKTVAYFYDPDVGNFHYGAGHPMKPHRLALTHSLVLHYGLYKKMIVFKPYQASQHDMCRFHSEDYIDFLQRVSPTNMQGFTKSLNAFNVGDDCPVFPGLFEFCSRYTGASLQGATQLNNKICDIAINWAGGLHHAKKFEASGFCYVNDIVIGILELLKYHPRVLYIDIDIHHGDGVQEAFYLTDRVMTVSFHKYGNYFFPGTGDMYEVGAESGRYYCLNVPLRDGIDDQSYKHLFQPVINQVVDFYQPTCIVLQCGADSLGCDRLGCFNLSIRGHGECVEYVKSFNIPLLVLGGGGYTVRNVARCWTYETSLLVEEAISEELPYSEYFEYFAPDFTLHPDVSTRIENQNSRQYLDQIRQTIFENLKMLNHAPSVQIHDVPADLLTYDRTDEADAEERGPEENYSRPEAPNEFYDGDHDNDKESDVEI
A3G deaminase: inhibitors of human APOBEC3G DNA deaminase | Q9HC16 | inhibition, % at 20 µM | actives 0.28% (n = 330,000) | recombinant A3G, ssDNA deamination FAM/TAMRA fluorescence;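 active = inhibition of at least 40% at 20 µM, with no more than 30% in the related APOBEC3A deaminase screen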;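 note: plate controls were DMSO wells with A3G for no effect and wells lacking A3G enzyme for full effect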
LANA-H2A inh: blocks KSHV LANA binding to histone H2A/H2B. Q9QR71. cell-free LANA-H2A/H2B peptide, fluorescence polarization. inhibition, % (test concentration not listed). AID 2629. actives 0.6% (n = 320,000); in the data active = inhibition mostly above about 10%, no sharp cut-off; inactive = mostly below about 6.7%
Active calls of the source: *; ? = inconclusive; nt = no result given; + = active, no number.

SMILES	APOBEC3A inh	HDAC3 inh	A3G deaminase	LANA-H2A inh
Cc1cc(NC(=O)COC(=O)c2cc([N+](=O)[O-])ccc2N2CCOCC2)ccc1Br	2	0	-8	2
Cc1nc(CNC(=O)C2CCC(=O)N(CCc3ccc(Cl)cc3)C2)sc1C (stereo not given)	-4	-7	-5	2
CS(=O)(=O)Nc1ccc([N+](=O)[O-])cc1Oc1ccccc1	-3	7	-9	32*
CC(C)=CCC/C(C)=C/CNC(=O)C[C@H]1C[C@H](C(=O)N(C(C)C)C(C)C)[C@@]2(C)c3[nH]c4cc(CCC(=O)N(C)C)ccc4c3CCN2C1=O	5	nt	7	nt
O=C(CC12CC3CC(CC(Br)(C3)C1)C2)NC1CCCC1	1	3	-4	12*
Cc1ccc2c(C)nc(Nc3nc(CSc4nnc(C)s4)cc(=O)[nH]3)nc2c1	7	-1	7	-1
CC(C)(C)OC(=O)NCCCCCc1nnc(SCc2c(F)cccc2Cl)o1	-1	-1	11	14*
CCOC(=O)c1ccc(NC(=O)CCCN2C(=O)NC3(CCCC3)C2=O)cc1	-1	-5	-9	12*
CCOc1cccc(C2C(C(=O)c3ccc(C)o3)=C(O)C(=O)N2c2nccs2)c1 (stereo not given)	-5	5	-12	15*
CC(=O)c1cccc(NC(=S)NC(=O)c2ccc(C)cc2Cl)c1	-4	1	-3	36*
C[N+]1(CC#CC(O)(c2ccccc2)c2ccccc2)CCCC1	48	-5	31	5
COc1cc(CN2CCC(Cc3ccccc3)CC2)cc([N+](=O)[O-])c1O	-8	-2	-7	20*
O=c1cc(CN2CCN(S(=O)(=O)c3cccc(Cl)c3)CC2)c2ccc(O)cc2o1	7	0	-2	-7
CCN(CC)c1ccc(NC(=S)NC(=O)c2cccs2)cc1	-4	12	-9	1
CCCN(CC(=O)Nc1ccccc1C)C(=O)Cc1c(C)nc2ccccc2c1C	1	4	-3	140*
CNC(=O)Cn1ncc2c(C)n(Cc3ccc(C)cc3)c(C)c2c1=O	-12	-7	-8	3
O=C(CN1CCN(c2ccccn2)CC1)Nc1cccc(S(=O)(=O)N2CCOCC2)c1	2	-5	-5	26*
Cc1noc(C)c1C(=O)OCC(=O)c1c[nH]c2ccccc12	-3	-4	-6	5
O=C(Nc1ccccc1C(=O)NCCCN1CCOCC1)c1ccc(Cl)cc1	-4	-7	6	88*
COc1ccc(C(=O)NCc2nnc(SCC(=O)NO)n2Cc2ccccc2)cc1	-8	91*	-5	-4
COc1ccc(NC(=O)CN(C)C(=O)/C=C/c2cn(-c3ccccc3)nc2-c2cccs2)cc1	7	?	-8	0
Cc1ccc(NC(=O)CCCOc2ccccc2)cc1S(=O)(=O)N1CCOCC1	-1	0	-2	20*
Cc1cccc(NC(=O)CSc2cccc3cccnc23)c1	-1	3	1	5
COc1ccc(CCN2C(=NC(=O)CC(C)C)SC3CS(=O)(=O)CC32)cc1OC (stereo not given)	-3	-2	-1	22*
CN1CCN(C(=O)/C(=C/c2ccc([N+](=O)[O-])cc2)NC(=O)c2ccccc2)CC1	-7	-2	-14	2
SMILES	APOBEC3A inh	HDAC3 inh	A3G deaminase	LANA-H2A inh
CCc1cccc(OCC(=O)Nc2ccccc2N2CCCC2)c1	-2	6	-3	1
CCOC(=O)c1ccc(N=c2scc(C)n2CC)cc1	-3	-6	-5	43*
Nc1cc(N)nc(SCC(=O)Nc2ccccc2N2CCOCC2)n1	1	-10	-1	14*
CCCCn1c(N)c(N(CCOC)C(=O)CN(C)CC(=O)Nc2ccc(Cl)c(Cl)c2)c(=O)[nH]c1=O	-5	-4	-8	1
COCCCn1c(=S)[nH]c(C)c(C)c1=O	3	16	-2	-2
NC(=O)C1Cc2ccccc2CN1C(=O)c1nn(Cc2ccccc2)c(=O)c2ccccc12 (stereo not given)	1	1	-1	4
O=C(COC(=O)COc1ccccc1)NCc1ccco1	0	7	2	18*
CC(=O)Nc1ccc(S(=O)(=O)N2CCC3(CC2)OCCO3)cc1	7	3	-1	4
Cc1ccc(Nc2ccc(N)cc2S(=O)(=O)O)cc1	6	-4	-4	-1
CC(C)[C@H](NC(=O)c1ccc(Cl)cc1Cl)C(=O)NNc1cccc(C(=O)O)c1	0	4	-6	15*
CCOc1ccc2c(c1)c1nc3ccccc3nc1n2C	nt	0	nt	39*
CCCn1c(=N)c(C#N)cc2c(=O)n3ccccc3nc21	5	-58	-1	13*
CC(C)CCN1C(=O)c2cccc3c(N)ccc(c23)C1=O	-49	0	-101	14*
C=CCn1c(SCc2ccc(C(=O)NCCO)cc2)nc2sc(C)c(C)c2c1=O	-2	10	-7	23*
Cc1noc(C)c1CSCC(=O)Nc1nc2c(F)cc(F)cc2s1	24	3	8	2
Cc1cnc(NC(=O)c2c(-c3ccccc3)noc2C)s1	-3	-6	0	-1
c1ccc2[nH]c3cc4ncnc4cc3nc2c1	1	1	-4	26*
Cc1ccc(CN2CCN(/N=C/c3ccccc3)CC2)cc1	2	4	6	0
COc1ccc2oc3ccccc3c(=O)c2c1	1	-5	21	-3
COc1ccc(C(=O)/C=C/Nc2ccc(S(=O)(=O)Nc3cc(OC)nc(OC)n3)cc2)c(OC)c1	-6	-4	-5	17*
O=C(NCC1CCCO1)C1CCN(S(=O)(=O)c2cc(Cl)ccc2Cl)CC1 (stereo not given)	-5	2	-2	13*
CCC(C)Sc1ccc([C@H]2N[C@@](C)(C(=O)OC)[C@H]3C(=O)N(CC)C(=O)[C@@H]23)cc1OC (stereo not given in full)	-4	-6	-6	3
Cc1cc(C)nc(/N=c2/ssnc2Cl)c1	-3	3	3	7
Cc1ccc(F)c([C@H]2[C@@H]3C=CCC[C@@]3(C)C(=O)N2Cc2ccccc2)c1	0	-2	-2	-5
CC(=O)c1ccc(OCCCC(=O)NC2CCCCC2C)cc1 (stereo not given)	-2	-1	-6	-1
SMILES	APOBEC3A inh	HDAC3 inh	A3G deaminase	LANA-H2A inh
CCCCCCCCOc1ccc(C(=O)O)cc1	1	8	-3	112*
CCN(CC)c1ccc(S(=O)(=O)N2CCOCC2)cc1NC(=O)Cn1nc(C)c([N+](=O)[O-])c1C	-4	4	-7	2
O=c1[nH]c(SCc2nc3ccccc3c(=O)n2-c2ccccc2)nc2ccccc12	2	0	0	0
CCOC(=O)c1sc2nc3c(SCC(=O)O)cc(C(=O)c4cc(F)ccc4O)cn3c(=O)c2c1C	nt	5	nt	22*
COC(=O)c1ccc(N2CC3CNC(=O)C2(C(=O)OC)N3C)cc1 (stereo not given)	-3	-1	-9	2
O=C(O)[C@H](Cc1ccccc1)NC(=O)N1CCC(Cc2ccccc2)CC1	2	1	0	18*
COc1cccc(C2CC(c3ccc(Cl)cc3)n3nc(N)nc3N2)c1 (stereo not given)	3	2	7	+

Screening data deposited in PubChem by several laboratories.
